# Assay results: PubChem BioAssay (NCI)
# The panel holds about 83,000 compounds, 20% with a hit somewhere; the sample as a whole holds those more often.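 Treatment: one concentration, 48 hours, 96-well format. Scoring: percent growth, with anything below 10 considered active.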 Values without a mark were called inactive. Active and inactive are the calls of the source.
# Tests used:
# Test in all cases: NCI-60 one-dose screen, 48 h (100 = growth as untreated, 0 = no growth, -100 = all killed)
# Conditions in all cases: 10 µM unless noted
# [1] = system: SK-MEL-2 melanoma
# [2] = system: EKVX NSCLC
# [3] = system: SN12C renal
# [4] = system: UO-31 renal
# [5] = system: TK-10 renal
# [6] = system: ACHN renal
# [7] = system: CAKI-1 renal
# [8] = system: A498 renal
# [9] = system: CCRF-CEM leukemia
# [10] = system: MOLT-4 leukemia
# [11] = system: SR leukemia
# [12] = system: OVCAR-8 ovarian
# [13] = system: OVCAR-5 ovarian
# [14] = system: OVCAR-4 ovarian
# [15] = system: SK-OV-3 ovarian
# [16] = system: IGROV1 ovarian
# [17] = system: OVCAR-3 ovarian
# [18] = system: HS 578T breast
# [19] = system: RPMI-8226 leukemia
# [20] = system: NCI/ADR-RES ovarian
Compound,growth [1],growth [2],growth [3],growth [4],growth [5],growth [6],growth [7],growth [8],growth [9],growth [10],growth [11],growth [12],growth [13],growth [14],growth [15],growth [16],growth [17],growth [18],growth [19],growth [20]
O=C1Nc2cc(Cl)ccc2Oc2cc(Oc3ccccc3)ccc21,48%,72%,68%,53.4%,78%,83.7%,51%,67.1%,54.6%,45.9%,20.7%,88%,83%,71.5%,47.4%,63.3%,27.6%,43.3%,–,–
CCSc1nnc(NC(=O)Cc2ccc(Cl)cc2)s1,73.4%,103%,105%,40%,113%,103%,102%,100%,87.9%,103%,–,113%,97.1%,107%,106%,-24.9% (active),106%,–,116%,104%
O=C(O)C(=Cc1c2ccccc2cc2ccccc12)C(=O)O,104%,104%,101%,82%,93.3%,97.6%,99.9%,83.3%,101%,92.4%,–,104%,112%,117%,107%,111%,118%,106%,103%,98.3%
Cc1cc(Cl)ccc1OC(C)C(=O)Nc1nnc(C2CC2)s1 (stereo not given),36.3%,98.6%,96.4%,40.1%,104%,109%,103%,95.2%,95.9%,108%,–,111%,98.7%,–,103%,-51.7% (active),110%,-24.6% (active),89.6%,96.6%
CCOC(=O)CC/C(C)=N\Nc1ccc([N+](=O)[O-])cc1,58.8%,51.9%,77.6%,30.3%,58.2%,36.8%,40.6%,85.1%,41.7%,35.4%,–,56.9%,84.3%,77.2%,57.8%,71%,86.1%,88.6%,59.8%,80.3%
O=C(c1ccccc1)C(Cl)C(Cl)c1ccccc1 (stereo not given),96.3%,79%,-13.9% (active),-50.5% (active),-8.89% (active),-71.5% (active),38%,103%,5.75% (active),25.9%,–,-1.77% (active),113%,41.2%,138%,–,2.77% (active),83.7%,-5.33% (active),80.2%
